Assay results taken from the supplement of paper PMC4466140.

B1: unnamed (peptide)
chain: NTMKKRPAPPSLPSL

Target: AgAbp1
Test: SPOT peptide array binding signal intensity (averaged, normalized) (arbitrary units (background-subtracted, floor 0; scale differs between SH3 domains)); higher = stronger binding of the SH3 domain to the peptide
Outline: (§1)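 GST-fused SH3 domains, from four yeast species, were produced in E. coli BL21(DE3) and captured on glutathione Sepharose. Membranes of cellulose carrying synthetic 15-mer peptides, in which cysteines had been replaced by serines, were exposed to each domain at 10 μg/ml overnight at 4°C in TBS-based blocking buffer. After anti-GST antibody, an HRP anti-mouse secondary and luminol, spots were imaged and quantified using Genespotter. Binding signal is normalized and background-subtracted spot intensity, averaged over replicates, in arbitrary units that differ between domains.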

Row | Binder | SPOT peptide array binding signal intensity
1 | B1 | 93

Target: AgBbc1
Test: as above
Outline: as §1

Row | Binder | SPOT peptide array binding signal intensity
2 | B1 | 21

Target: AgBem1-D1
Test: as above
Outline: as §1

Row | Binder | SPOT peptide array binding signal intensity
3 | B1 | 405

Target: AgBzz1-D1
Test: as above
Outline: as §1

Row | Binder | SPOT peptide array binding signal intensity
4 | B1 | 152

Target: AgBzz1-D2
Test: as above
Outline: as §1

Row | Binder | SPOT peptide array binding signal intensity
5 | B1 | 240

Target: AgCyk3
Test: as above
Outline: as §1

Row | Binder | SPOT peptide array binding signal intensity
6 | B1 | ≤ 0

Target: AgFus1
Test: as above
Outline: as §1

Row | Binder | SPOT peptide array binding signal intensity
7 | B1 | 375

Target: AgHof1
Test: as above
Outline: as §1

Row | Binder | SPOT peptide array binding signal intensity
8 | B1 | 286

Target: AgHse1
Test: as above
Outline: as §1

Row | Binder | SPOT peptide array binding signal intensity
9 | B1 | 641

Target: AgLsb1
Test: as above
Outline: as §1

Row | Binder | SPOT peptide array binding signal intensity
10 | B1 | 15.5

Target: AgLsb4
Test: as above
Outline: as §1

Row | Binder | SPOT peptide array binding signal intensity
11 | B1 | 61.5

Target: AgMyo5
Test: as above
Outline: as §1

Row | Binder | SPOT peptide array binding signal intensity
12 | B1 | 66.5

Target: AgNbp2
Test: as above
Outline: as §1

Row | Binder | SPOT peptide array binding signal intensity
13 | B1 | 384

Target: AgRvs167
Test: as above
Outline: as §1

Row | Binder | SPOT peptide array binding signal intensity
14 | B1 | 3.33

Target: AgSho1
Test: as above
Outline: as §1

Row | Binder | SPOT peptide array binding signal intensity
15 | B1 | 496

Target: AgSla1-D1-D2
Test: as above
Outline: as §1

Row | Binder | SPOT peptide array binding signal intensity
16 | B1 | 114

Target: AgSla1-D3
Test: as above
Outline: as §1

Row | Binder | SPOT peptide array binding signal intensity
17 | B1 | 59.8

Target: CaAbp1-D1
Test: as above
Outline: as §1

Row | Binder | SPOT peptide array binding signal intensity
18 | B1 | 1570

Target: CaAbp1-D2
Test: as above
Outline: as §1

Row | Binder | SPOT peptide array binding signal intensity
19 | B1 | 892

Target: CaBbc1
Test: as above
Outline: as §1

Row | Binder | SPOT peptide array binding signal intensity
20 | B1 | 151

Target: CaBem1-D1
Test: as above
Outline: as §1

Row | Binder | SPOT peptide array binding signal intensity
21 | B1 | 279

Target: CaBzz1-D1
Test: as above
Outline: as §1

Row | Binder | SPOT peptide array binding signal intensity
22 | B1 | 2650

Target: CaBzz1-D2
Test: as above
Outline: as §1

Row | Binder | SPOT peptide array binding signal intensity
23 | B1 | 952

Target: CaCyk3
Test: as above
Outline: as §1

Row | Binder | SPOT peptide array binding signal intensity
24 | B1 | 13.5

Target: CaFus1
Test: as above
Outline: as §1

Row | Binder | SPOT peptide array binding signal intensity
25 | B1 | 1380

Target: CaHof1
Test: as above
Outline: as §1

Row | Binder | SPOT peptide array binding signal intensity
26 | B1 | 0.5

Target: CaHse1
Test: as above
Outline: as §1

Row | Binder | SPOT peptide array binding signal intensity
27 | B1 | 262

Target: CaLsb1
Test: as above
Outline: as §1

Row | Binder | SPOT peptide array binding signal intensity
28 | B1 | 6

Target: CaLsb4
Test: as above
Outline: as §1

Row | Binder | SPOT peptide array binding signal intensity
29 | B1 | 589

Target: CaMyo5
Test: as above
Outline: as §1

Row | Binder | SPOT peptide array binding signal intensity
30 | B1 | 137

Target: CaNbp2
Test: as above
Outline: as §1

Row | Binder | SPOT peptide array binding signal intensity
31 | B1 | 1280

Target: CaRvs167
Test: as above
Outline: as §1

Row | Binder | SPOT peptide array binding signal intensity
32 | B1 | 89

Target: CaRvs167-3
Test: as above
Outline: as §1

Row | Binder | SPOT peptide array binding signal intensity
33 | B1 | 1.25

Target: CaSho1
Test: as above
Outline: as §1

Row | Binder | SPOT peptide array binding signal intensity
34 | B1 | 1700

Target: CaSla1-D1-D2
Test: as above
Outline: as §1

Row | Binder | SPOT peptide array binding signal intensity
35 | B1 | 648

Target: CaSla1-D3
Test: as above
Outline: as §1

Row | Binder | SPOT peptide array binding signal intensity
36 | B1 | 246

Target: ScAbp1
Test: as above
Outline: as §1

Row | Binder | SPOT peptide array binding signal intensity
37 | B1 | 30

Target: ScBbc1
Test: as above
Outline: as §1

Row | Binder | SPOT peptide array binding signal intensity
38 | B1 | 4.5

Target: ScBem1-D1
Test: as above
Outline: as §1

Row | Binder | SPOT peptide array binding signal intensity
39 | B1 | 1

Target: ScBzz1-D1
Test: as above
Outline: as §1

Row | Binder | SPOT peptide array binding signal intensity
40 | B1 | 134

Target: ScBzz1-D2
Test: as above
Outline: as §1

Row | Binder | SPOT peptide array binding signal intensity
41 | B1 | 59

Target: ScCyk3
Test: as above
Outline: as §1

Row | Binder | SPOT peptide array binding signal intensity
42 | B1 | 11

Target: ScFus1
Test: as above
Outline: as §1

Row | Binder | SPOT peptide array binding signal intensity
43 | B1 | 457

Target: ScHof1
Test: as above
Outline: as §1

Row | Binder | SPOT peptide array binding signal intensity
44 | B1 | 19.5

Target: ScHse1
Test: as above
Outline: as §1

Row | Binder | SPOT peptide array binding signal intensity
45 | B1 | 1410

Target: ScLsb1
Test: as above
Outline: as §1

Row | Binder | SPOT peptide array binding signal intensity
46 | B1 | 29.5

Target: ScLsb2
Test: as above
Outline: as §1

Row | Binder | SPOT peptide array binding signal intensity
47 | B1 | ≤ 0

Target: ScLsb3
Test: as above
Outline: as §1

Row | Binder | SPOT peptide array binding signal intensity
48 | B1 | 344

Target: ScLsb4
Test: as above
Outline: as §1

Row | Binder | SPOT peptide array binding signal intensity
49 | B1 | 130

Target: ScMyo3
Test: as above
Outline: as §1

Row | Binder | SPOT peptide array binding signal intensity
50 | B1 | 350

Target: ScMyo5
Test: as above
Outline: as §1

Row | Binder | SPOT peptide array binding signal intensity
51 | B1 | 287

Target: ScNbp2
Test: as above
Outline: as §1

Row | Binder | SPOT peptide array binding signal intensity
52 | B1 | 383

Target: ScPex13
Test: as above
Outline: as §1

Row | Binder | SPOT peptide array binding signal intensity
53 | B1 | 310

Target: ScRvs167
Test: as above
Outline: as §1

Row | Binder | SPOT peptide array binding signal intensity
54 | B1 | 64.5

Target: ScSho1
Test: as above
Outline: as §1

Row | Binder | SPOT peptide array binding signal intensity
55 | B1 | 837

Target: ScSla1-D1-D2
Test: as above
Outline: as §1

Row | Binder | SPOT peptide array binding signal intensity
56 | B1 | 234

Target: ScSla1-D3
Test: as above
Outline: as §1

Row | Binder | SPOT peptide array binding signal intensity
57 | B1 | 521

Target: SpAbp1-D1
Test: as above
Outline: as §1

Row | Binder | SPOT peptide array binding signal intensity
58 | B1 | 78.5

Target: SpBbc1
Test: as above
Outline: as §1

Row | Binder | SPOT peptide array binding signal intensity
59 | B1 | 3

Target: SpBzz1-D1
Test: as above
Outline: as §1

Row | Binder | SPOT peptide array binding signal intensity
60 | B1 | 1170

Target: SpBzz1-D2
Test: as above
Outline: as §1

Row | Binder | SPOT peptide array binding signal intensity
61 | B1 | 257

Target: SpCyk3
Test: as above
Outline: as §1

Row | Binder | SPOT peptide array binding signal intensity
62 | B1 | 2

Target: SpHof1
Test: as above
Outline: as §1

Row | Binder | SPOT peptide array binding signal intensity
63 | B1 | 144

Target: SpHof1-2
Test: as above
Outline: as §1

Row | Binder | SPOT peptide array binding signal intensity
64 | B1 | 41.8

Target: SpHof1-3
Test: as above
Outline: as §1

Row | Binder | SPOT peptide array binding signal intensity
65 | B1 | 227

Target: SpHse1
Test: as above
Outline: as §1

Row | Binder | SPOT peptide array binding signal intensity
66 | B1 | 602

Target: SpLsb1
Test: as above
Outline: as §1

Row | Binder | SPOT peptide array binding signal intensity
67 | B1 | 12.2

Target: SpLsb4
Test: as above
Outline: as §1

Row | Binder | SPOT peptide array binding signal intensity
68 | B1 | 788

Target: SpMyo1
Test: as above
Outline: as §1

Row | Binder | SPOT peptide array binding signal intensity
69 | B1 | 196

Target: SpNbp2
Test: as above
Outline: as §1

Row | Binder | SPOT peptide array binding signal intensity
70 | B1 | 308

Target: SpPex13
Test: as above
Outline: as §1

Row | Binder | SPOT peptide array binding signal intensity
71 | B1 | 55

Target: SpRvs167
Test: as above
Outline: as §1

Row | Binder | SPOT peptide array binding signal intensity
72 | B1 | 110

Target: SpSla1-D1-D2
Test: as above
Outline: as §1

Row | Binder | SPOT peptide array binding signal intensity
73 | B1 | 15

Target: SpSla1-D3
Test: as above
Outline: as §1

Row | Binder | SPOT peptide array binding signal intensity
74 | B1 | 156
